Outcome and AC50 data for 16 molecules are collected here from PubChem BioAssay (EPA / NIEHS).

Assay [1] in a line: ATG_CMV_CIS: Attagene CIS-FACTORIAL HepG2 Assay for human CMV (Internal Marker) (AID 2282928).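 Note: endpoint acts as a background internal control marker rather than a target.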 As to conditions: HepG2 CMV promoter reporter, transcription factor profiling; actives raise or lower the signal. The procedure, abridged: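 HepG2 cells transiently transfected with multiple cis-regulated reporter units; 24 h compound exposure. Reporter mRNA quantified by RT-PCR, 6-FAM primer-extension labeling, HpaI digestion and capillary electrophoresis; bidirectional fitting against DMSO baseline.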

A short description of assay [2]: ATG_DR4_LXR_CIS: Attagene CIS-FACTORIAL HepG2 Assay for human Liver X Receptor (LXR), DR4 submotif (AID 2282929). The following applies: HepG2 Attagene DR4 cis-reporter, mRNA transcription; AC50: actives raise or lower the signal unless noted; outcome: actives raise or lower the signal unless noted. The procedure, abridged:
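HepG2, transient MRTU transfection, cis-element (DR4) promoter; 24 h compound exposure; total RNA → oligo(dT) RT → PCR → 6-FAM primer extension → HpaI cut → CE. Gain/loss vs DMSO, bidirectional fit.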

The target in assay [3] is Aryl hydrocarbon receptor (Homo sapiens) (UniProt P35869). The experiment in a line: ATG_Ahr_CIS: Attagene CIS-FACTORIAL HepG2 Assay for human Aryl Hydrocarbon Receptor (Ahr) (AID 2282930). The following applies: HepG2 AhR cis-factorial reporter transcription; actives raise or lower the signal. The procedure, abridged:
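Endogenous factor activity is tracked through cis-promoter reporter units transfected into HepG2 cells. Transcript levels at 24 h are read by fluorescent RT-PCR and capillary electrophoresis, with activity in either direction scored relative to DMSO.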

A short description of assay [4]: ATG_AP_1_CIS: Attagene CIS-FACTORIAL HepG2 Assay for human Activator Protein 1 (AP-1) (AID 2282931). As to conditions: HepG2 Attagene cis-factorial AP-1 reporter mRNA; actives raise or lower the signal. The gist of the method: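 Transient MRTU transfection of HepG2 → 24 h chemical treatment → RNA isolation, RT-PCR, 6-FAM labelling, HpaI digest → capillary electrophoresis. Fit: bidirectional, DMSO negative control.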

A short description of assay [5]: ATG_AP_2_CIS: Attagene CIS-FACTORIAL HepG2 Assay for human Activator Protein 2 (AP-2) (AID 2282932). The following applies: HepG2 AP-2 cis-reporter, Attagene transcription factor profiling; AC50: actives raise or lower the signal unless noted; outcome: actives raise or lower the signal unless noted. The gist of the method:
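HepG2 cells transiently transfected with cis-element reporter units and exposed for 24 h. Reporter mRNA measured by RT-PCR, FAM labelling, HpaI digestion and capillary electrophoresis. Changes in either direction fitted relative to DMSO.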

The nature of assay [6]: ATG_BRE_CIS: Attagene CIS-FACTORIAL HepG2 Assay for human Bone Morphogenetic Protein (BMP) Response Element (BRE) (AID 2282933). As to conditions: HepG2 BMP response element reporter, Attagene transcription factor profiling; actives raise or lower the signal. The gist of the method:
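A HepG2 multiplex reporter system measured inducible reporter mRNA 24 h post-dosing. Detection: RT-PCR, 6-FAM primer extension, HpaI digestion, capillary electrophoresis. Activity fitted bidirectionally relative to DMSO.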

Assay [7] concerns the target Transcription factor E2F1 (Homo sapiens) (UniProt Q01094). Kind of assay: ATG_E2F_CIS: Attagene CIS-FACTORIAL HepG2 Assay for human E2F Transcription Factor 1 (AID 2282935). The following applies: HepG2 Attagene cis-reporter, E2F reporter RNA transcripts; actives raise or lower the signal. The procedure, abridged:
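Endogenous E2F1 activity read through cis-promoter reporter units transfected into HepG2. After 24 h compound treatment, reporter mRNA measured by RT-PCR, HpaI digestion and capillary electrophoresis. Bidirectional fit versus DMSO.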

A short description of assay [8]: ATG_E_Box_CIS: Attagene CIS-FACTORIAL HepG2 Assay for human Enhancer Box (E-box) (AID 2282936). The following applies: HepG2 E-box cis-reporter transcription, actives raise or lower the signal. The gist of the method: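 HepG2 cells transiently transfected with multiplexed cis-element reporter units, dosed 24 h; reporter mRNA quantified by RT-PCR, 6-FAM labelling, HpaI digestion and capillary electrophoresis. E-box (USF1) signal fitted bidirectionally vs DMSO.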

The target of assay [9] is Retinoic acid receptor alpha (Homo sapiens) (UniProt P10276). The experiment in a line: ATG_DR5_RAR_CIS: Attagene CIS-FACTORIAL HepG2 Assay for human Retinoic Acid Receptor Alpha (RARE), DR5 submotif (AID 2282934).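 For AC50: reporter responds to endogenous RAR alpha beta and gamma in HepG2 not RARA alone.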 The following applies: HepG2 Attagene cis-factorial RARE DR5 reporter, mRNA; actives raise or lower the signal. The gist of the method: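 After 24 h of chemical exposure, transiently transfected HepG2 cells were lysed for total RNA; the DR5-regulated reporter transcript was quantified via RT-PCR and capillary electrophoresis, with activity fitted bidirectionally against DMSO.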
Chain of Retinoic acid receptor alpha (Homo sapiens) (P10276 whole entry, looked up): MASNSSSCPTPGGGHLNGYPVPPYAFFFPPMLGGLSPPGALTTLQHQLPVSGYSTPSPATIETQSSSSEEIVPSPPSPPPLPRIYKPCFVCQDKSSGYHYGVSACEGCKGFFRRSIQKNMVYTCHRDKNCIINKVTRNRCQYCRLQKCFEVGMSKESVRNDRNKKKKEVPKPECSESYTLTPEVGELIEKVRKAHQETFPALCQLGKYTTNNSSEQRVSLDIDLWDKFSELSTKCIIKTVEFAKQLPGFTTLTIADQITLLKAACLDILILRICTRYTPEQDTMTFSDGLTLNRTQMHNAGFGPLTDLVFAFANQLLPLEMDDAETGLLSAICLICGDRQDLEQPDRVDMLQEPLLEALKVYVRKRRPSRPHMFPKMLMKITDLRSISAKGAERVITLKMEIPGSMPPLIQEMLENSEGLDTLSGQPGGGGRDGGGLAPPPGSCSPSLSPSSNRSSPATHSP

Several values for one entry are separate records, joined by “and”; a condition that tells them apart may be missing. Equal values may be shown once. A structure can be active in one record and inactive in another. Activity calls are given as the source filed them. Rule for the calls: active = hit-call score of the fitted dose curve at least 0.9, where 1 is the maximum; inactive = score below 0.9.

Chain of Aryl hydrocarbon receptor (Homo sapiens) (P35869 whole entry, looked up): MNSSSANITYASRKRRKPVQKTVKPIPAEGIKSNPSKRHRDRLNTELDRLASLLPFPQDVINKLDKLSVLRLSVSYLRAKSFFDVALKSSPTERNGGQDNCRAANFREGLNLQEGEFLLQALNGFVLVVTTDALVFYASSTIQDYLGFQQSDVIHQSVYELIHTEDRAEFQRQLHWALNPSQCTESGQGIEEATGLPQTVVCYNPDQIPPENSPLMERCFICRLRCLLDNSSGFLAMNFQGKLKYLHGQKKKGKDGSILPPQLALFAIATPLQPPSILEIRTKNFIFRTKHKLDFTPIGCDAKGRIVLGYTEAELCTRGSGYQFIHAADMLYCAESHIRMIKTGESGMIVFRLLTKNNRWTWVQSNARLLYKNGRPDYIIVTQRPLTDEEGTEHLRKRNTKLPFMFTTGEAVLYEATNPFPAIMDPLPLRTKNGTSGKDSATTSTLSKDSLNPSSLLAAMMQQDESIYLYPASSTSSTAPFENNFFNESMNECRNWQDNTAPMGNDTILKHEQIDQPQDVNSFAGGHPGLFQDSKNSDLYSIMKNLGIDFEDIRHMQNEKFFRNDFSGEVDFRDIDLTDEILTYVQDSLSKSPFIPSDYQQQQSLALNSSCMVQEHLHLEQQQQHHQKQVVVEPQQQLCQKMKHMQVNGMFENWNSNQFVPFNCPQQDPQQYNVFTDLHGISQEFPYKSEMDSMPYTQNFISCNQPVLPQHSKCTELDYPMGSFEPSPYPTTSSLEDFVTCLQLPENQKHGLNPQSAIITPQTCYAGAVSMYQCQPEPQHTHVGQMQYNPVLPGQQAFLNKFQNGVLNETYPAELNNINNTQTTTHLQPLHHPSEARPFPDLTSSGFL
Chain of Transcription factor E2F1 (Homo sapiens) (Q01094 whole entry, looked up): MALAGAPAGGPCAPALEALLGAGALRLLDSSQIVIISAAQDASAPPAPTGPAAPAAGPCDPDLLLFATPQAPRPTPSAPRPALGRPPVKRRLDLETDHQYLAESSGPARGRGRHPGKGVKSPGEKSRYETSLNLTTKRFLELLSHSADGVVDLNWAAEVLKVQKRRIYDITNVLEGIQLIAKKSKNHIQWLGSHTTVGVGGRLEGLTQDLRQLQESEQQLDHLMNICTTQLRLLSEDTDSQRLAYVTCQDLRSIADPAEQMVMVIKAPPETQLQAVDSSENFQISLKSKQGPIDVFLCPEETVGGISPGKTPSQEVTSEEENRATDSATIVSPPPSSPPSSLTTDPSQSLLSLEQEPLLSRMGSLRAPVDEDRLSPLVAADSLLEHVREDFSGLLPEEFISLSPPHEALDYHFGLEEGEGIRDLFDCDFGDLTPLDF

Regarding `CC1CNCC(C)O1` (centres undefined), the result in [1], in [2], in [3], in assay [4], in [5] and in [6] was inactive. Also, the call in assay [7] and in assay [8] was inactive.

As to `CCOC=C(C(=O)OCC)C(=O)OCC`, the outcome in assay [1], in assay [2], in assay [4], in assay [5], in [6] and in [9] was inactive. Also, the outcome in assay [7] and in [8] was inactive.

For `CCN(CC)CC`, the call in assay [1], in [2], in assay [3], in assay [4], in assay [5] and in assay [6] was inactive. Further, the result in assay [9] and in assay [7] was inactive.

Broadly, the AC50 is the concentration at which the activity in the assay is half-maximal. Consider `c1cc2cccc3c4cccc5cccc(c(c1)c23)c54`, for which the molecule was classed as inactive in assay [1], in assay [2], in assay [4], in assay [5], in assay [9] and in [7]. For the same molecule, in [8], the result was inactive. The AC50 in assay [3] was 17.6 µM (active).

For `CC(C)c1c(C(=O)Nc2ccccc2)c(-c2ccccc2)c(-c2ccc(F)cc2)n1CC[C@@H](O)C[C@@H](O)CC(=O)O`, the half-maximal activity concentration (AC50) in assay [1] is 25.6 µM (active); in assay [2], 136 µM (active) and 42.6 µM (active); in [9], 161 µM (active). Also, the molecule was called inactive in [1], in assay [4], in assay [5], in assay [6] and in [9].

In the case of `NC(=NCCCCCCN=C(N)/N=C(\N)Nc1ccc(Cl)cc1)/N=C(\N)Nc1ccc(Cl)cc1`, the concentration at half-maximal activity (AC50) in assay [1] is 163 µM (active) and 166 µM (active); in assay [4] it was 49.5 µM (active); in [5] it was 16.9 µM (active); in assay [6], 3.85 µM (active) and 3.17 µM (active); in [7] it was 48.6 µM (active); in [8], 26.8 µM (active) and 23.9 µM (active). Moreover, the molecule was classed as inactive in [1], in assay [2], in assay [4], in [5], in assay [6] and in assay [7]. In [8], the result was inactive.

Consider `O=C1OC(=O)C(F)(F)C1(F)F`, for which the molecule was called inactive in assay [1], in [2], in assay [4], in assay [5], in assay [6] and in assay [9]. Besides, the call in assay [7] and in assay [8] was inactive.

As for `O=C(Nc1ccc(Cl)c(Cl)c1)c1cc(Cl)cc(Cl)c1O`, the molecule was called inactive in assay [1], in [4] and in assay [8]. Also, the AC50 in [2] is 28.6 µM (active); in assay [5], 2.07 µM (active); in [6], 695 nM (active); in assay [9], 1.37 µM (active).

Consider `OCC(CO)(CBr)CBr`, for which the call in assay [1], in assay [2], in [3], in assay [4], in [5] and in assay [6] was inactive. For the same molecule, the result in assay [9] and in assay [7] was inactive.

`C/C=C/C(=O)C1=C(C)CCCC1(C)C`: the AC50 in assay [1] is 174 µM (active); in assay [2], 24.6 µM (active); in assay [4], 27.6 µM (active). Besides, the call in assay [5], in assay [9], in assay [7] and in [8] was inactive.

Take `Oc1c(Cl)ccc(Cl)c1Cl`: the outcome in assay [1], in assay [2], in [4], in [5], in assay [6] and in assay [9] was inactive. Further, in assay [7], the result was inactive. Besides, the concentration at half-maximal activity (AC50) in assay [3] is 68.3 µM (active).

As for `CC1=CC(=O)c2ccccc2C1=O`, the result in assay [1], in assay [2], in assay [4], in assay [5], in assay [9] and in assay [7] was inactive. Besides, the half-maximal activity concentration (AC50) is 1.4 µM (active) in assay [3] and 6.91 µM (active) in [8].

For the molecule `O=C(O)CN(CCCN(CC(=O)O)CC(=O)O)CC(=O)O`, the call in assay [1], in assay [3], in assay [4], in assay [5], in [6] and in [9] was inactive. The call in assay [7] and in assay [8] was inactive. The AC50 in [2] is 6.63 µM (active).

For the molecule `Cc1ccc(C(=O)c2ccccc2)cc1`, in assay [1], the AC50 is 61.1 µM (active). For the same molecule, the molecule was classed as inactive in assay [2], in assay [3], in [4], in assay [5], in assay [6] and in assay [9]. In addition, the molecule was called inactive in assay [7] and in assay [8].

For the molecule `CCCCN(C)C`, the outcome in assay [1], in [2], in assay [3], in [4], in assay [5] and in assay [6] was inactive. The molecule was classed as inactive in [9], in assay [7] and in [8].

Consider `COc1cc([N+](=O)[O-])ccc1N`, for which the molecule was classed as inactive in assay [1], in assay [2], in [3], in assay [4], in assay [5] and in [6]. The result in assay [7] and in assay [8] was inactive.
